Results as given in PubChem BioAssay (EPA / NIEHS).
Calls of active or inactive are those of the source. The calls were made as follows: active = hit-call score of the fitted dose curve at least 0.9, where 1 is the maximum; inactive = score below 0.9.

How the values were obtained:
[1] = read-out: TIMP metallopeptidase inhibitor 1 (TIMP1), TIMP1 (gene 7076); experiment: BSK_hDFCGF_TIMP1: BioMAP Diversity Plus: hDFCGF Assay for TIMP metallopeptidase inhibitor 1 (TIMP1) Biomarker Activity (AID 2283062); conditions: primary human foreskin fibroblasts; actives raise or lower the signal
Outline: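 TIMP-1 measured by ELISA 24 h after chemical dosing of primary human skin fibroblasts, with gain or loss fitted relative to DMSO. Parallel SRB staining (560 nm) monitored overt cytotoxicity.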

[2] = read-out: Monokine induced gamma interferon (MIG), CXCL9 (gene 4283); experiment: BSK_hDFCGF_MIG: BioMAP Diversity Plus: hDFCGF Assay for Monokine induced gamma interferon (MIG) Biomarker Activity (AID 2283063); conditions: primary human foreskin fibroblasts; actives raise or lower the signal
Outline: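 Human primary foreskin fibroblasts in the hDFCGF system, exposed to test chemical for 24 h; MIG measured by ELISA. Bidirectional curve fitting against DMSO negative control as activity baseline.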

[3] = read-out: Matrix Metallopeptidase 1 (MMP1), MMP1 (gene 4312); experiment: BSK_hDFCGF_MMP1: BioMAP Diversity Plus: hDFCGF Assay for Matrix Metallopeptidase 1 (MMP1) Biomarker Activity (AID 2283064); conditions: primary human foreskin fibroblasts; actives raise or lower the signal
Outline: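 Primary human foreskin fibroblasts in the hDFCGF system were dosed with test chemical, and MMP1 was measured by ELISA 24 h later. Values come from bidirectional curve fitting against the DMSO baseline.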

[4] = read-out: Vascular cell adhesion molecule 1 (VCAM1), VCAM1 (gene 7412); experiment: BSK_hDFCGF_VCAM1: BioMAP Diversity Plus: hDFCGF Assay for Vascular cell adhesion molecule 1 (VCAM1) Biomarker Activity (AID 2283065); conditions: primary human foreskin fibroblasts; actives raise or lower the signal;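 as to AC50: VCAM-1 protein level quantified by ELISA after 24 h chemical exposure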
Outline: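 ELISA readout of VCAM-1 on human dermal fibroblast primary cultures, 24 h after chemical exposure. Gain or loss of signal fitted in both directions against DMSO baseline.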

[5] = read-out: Plasminogen activator inhibitor-1 (PAI1), SERPINE1 (gene 5054); experiment: BSK_hDFCGF_PAI1: BioMAP Diversity Plus: hDFCGF Assay for Plasminogen activator inhibitor-1 (PAI1) Biomarker Activity (AID 2283066); conditions: primary human foreskin fibroblasts; actives raise or lower the signal
Outline: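 PAI-1 levels, determined by ELISA, served as the endpoint in human foreskin fibroblast cultures exposed to compound for 24 h, with DMSO as baseline.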

[6] = read-out: Intercellular Adhesion Molecule 1 (ICAM1), ICAM1 (gene 3383); experiment: BSK_KF3CT_ICAM1: BioMAP Diversity Plus: KF3CT Assay for Intercellular Adhesion Molecule 1 (ICAM1) Biomarker Activity (AID 2283067); conditions: primary human keratinocytes with fibroblasts; actives raise or lower the signal
Outline: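 Cell-surface ICAM-1 was measured by ELISA 24 h after dosing primary human skin keratinocytes co-cultured with fibroblasts. Parallel SRB staining tracked overt cytotoxicity. Gain or loss of signal was fitted relative to DMSO.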

[7] = read-out: Interferon-gamma inducible Protein 10 (IP10), CXCL10 (gene 3627); experiment: BSK_KF3CT_IP10: BioMAP Diversity Plus: KF3CT Assay for Interferon-gamma inducible Protein 10 (IP10) Biomarker Activity (AID 2283068); conditions: primary human keratinocytes with fibroblasts; actives raise or lower the signal
Outline: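 Signal is secreted/surface IP-10 by ELISA in a human primary skin co-culture of keratinocytes and foreskin fibroblasts, taken 24 h post-dosing; DMSO served as negative control.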

[8] = BSK_KF3CT_SRB: Viability Assessment in the BioMAP Diversity Plus: KF3CT Assay (AID 2283069); conditions: primary human keratinocytes with fibroblasts;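 also: total protein by sulforhodamine B staining as a cytotoxicity measure; read 24 h after compound addition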
Outline: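 Human primary keratinocyte plus foreskin fibroblast co-culture exposed to chemicals for 24 h. Total protein measured by 0.1% sulforhodamine B staining after 10% TCA fixation, read at 560 nm; bidirectional fitting versus DMSO baseline.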

[9] = read-out: Interleukin-1 alpha (IL1a), IL1A (gene 3552); experiment: BSK_KF3CT_IL1a: BioMAP Diversity Plus: KF3CT Assay for Interleukin-1 alpha (IL1a) Biomarker Activity (AID 2283070); conditions: primary human keratinocytes with fibroblasts; actives raise or lower the signal
Outline: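 Human keratinocyte plus foreskin fibroblast primary co-culture, sampled 24 h after chemical dosing. IL-1a measured by ELISA; responses fitted bidirectionally against DMSO baseline (negative control), so gain or loss of signal both count.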

[10] = read-out: Transforming growth factor beta 1 (TGFb1), TGFB1 (gene 7040); experiment: BSK_KF3CT_TGFb1: BioMAP Diversity Plus: KF3CT Assay for Transforming growth factor beta 1 (TGFb1) Biomarker Activity (AID 2283072); conditions: primary human keratinocytes with fibroblasts; actives raise or lower the signal
Outline: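 Signal changes in either direction, relative to DMSO, define activity here. TGF-b1 is read by ELISA from a human keratinocyte-fibroblast co-culture 24 h post-dose.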

[11] = read-out: C-C motif chemokine 2 (Homo sapiens) (UniProt P13500); experiment: BSK_KF3CT_MCP1: BioMAP Diversity Plus: KF3CT Assay for Monocyte Chemoattractant Protein 1 (MCP1/CCL2) Biomarker Activity (AID 2283073); conditions: primary human keratinocytes with fibroblasts; actives raise or lower the signal
Outline: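 ELISA read-out of MCP-1, 24 h post-dose, in primary human skin keratinocytes co-cultured with fibroblasts. Parallel SRB staining monitors cytotoxicity; changes fitted both directions relative to DMSO.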

[12] = read-out: Matrix Metallopeptidase 9 (MMP9), MMP9 (gene 4318); experiment: BSK_KF3CT_MMP9: BioMAP Diversity Plus: KF3CT Assay for Matrix Metallopeptidase 9 (MMP9) Biomarker Activity (AID 2283074); conditions: primary human keratinocytes with fibroblasts; actives raise or lower the signal
Outline: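 Keratinocyte plus foreskin fibroblast human primary skin co-culture was dosed with chemical and MMP-9 was quantified by ELISA 24 h later. Bidirectional curve fitting used DMSO as negative control and activity baseline.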

[13] = read-out: urokinase plasminogen activator (uPA), PLAU (gene 5328); experiment: BSK_KF3CT_uPA: BioMAP Diversity Plus: KF3CT Assay for urokinase plasminogen activator (uPA) Biomarker Activity (AID 2283075); conditions: primary human keratinocytes with fibroblasts; actives raise or lower the signal
Outline: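 Human keratinocyte plus foreskin fibroblast primary co-culture exposed to chemical for 24 h. uPA levels were quantified by ELISA, and activity was fitted bidirectionally against a DMSO negative-control baseline.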

CD40, CD40 (gene 958) = experiment: BSK_LPS_CD40: BioMAP Diversity Plus: LPS Assay for CD40 Biomarker Activity (AID 2283076); conditions: primary human HUVEC with PBMC; actives raise or lower the signal
Outline: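 In the LPS system of human endothelial cells with peripheral blood mononuclear cells, CD40 levels were read by ELISA 24 h post-treatment. Signal changes in either direction were fitted against the DMSO baseline, with parallel SRB protein staining.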

[14] = read-out: E-selectin (Homo sapiens) (UniProt P16581); experiment: BSK_LPS_Eselectin: BioMAP Diversity Plus: LPS Assay for Eselectin Biomarker Activity (AID 2283077); conditions: primary human HUVEC with PBMC; actives raise or lower the signal
Outline: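 E-selectin ELISA on LPS-stimulated endothelial cell/PBMC co-cultures, read 24 h post-treatment; gains and losses fitted against DMSO. Parallel SRB staining (0.1% SRB after 10% TCA fixation, 560 nm) flags overt cytotoxicity.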

[15] = read-out: Interleukin-8 (IL8), CXCL8 (gene 3576); experiment: BSK_LPS_IL8: BioMAP Diversity Plus: LPS Assay for Interleukin-8 (IL8) Biomarker Activity (AID 2283078); conditions: primary human HUVEC with PBMC; actives raise or lower the signal
Outline: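 ELISA read-out of IL-8 after 24 h chemical treatment of LPS-activated endothelial/PBMC human primary co-cultures. Changes either up or down relative to DMSO; overt cytotoxicity checked by sulforhodamine B staining in parallel wells.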

[16] = BSK_LPS_SRB: Viability Assessment in the BioMAP Diversity Plus: LPS Assay (AID 2283079); conditions: primary human HUVEC with PBMC;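 also: total protein by sulforhodamine B absorbance as a cytotoxicity measure; measured one day after compound addition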
Outline: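 SRB viability endpoint: cells fixed with 10% TCA, stained with 0.1% SRB, read at 560 nm, 24 h post-dose. HUVEC/PBMC co-culture; signal change in either direction scored relative to DMSO.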

[17] = read-out: Interleukin-1 alpha (IL1a), IL1A (gene 3552); experiment: BSK_LPS_IL1a: BioMAP Diversity Plus: LPS Assay for Interleukin-1 alpha (IL1a) Biomarker Activity (AID 2283080); conditions: primary human HUVEC with PBMC; actives raise or lower the signal
Outline: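 Readout is IL-1a level by ELISA, 24 h post-dose, fitted as gain or loss relative to DMSO. System: LPS-activated human primary co-culture of vascular endothelium and peripheral blood mononuclear cells, with parallel SRB total-protein cytotoxicity.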

[18] = read-out: Monocyte Chemoattractant Protein-1 (MCP1), CCL2 (gene 6347); experiment: BSK_LPS_MCP1: BioMAP Diversity Plus: LPS Assay for Monocyte Chemoattractant Protein-1 (MCP1) Biomarker Activity (AID 2283081); conditions: primary human HUVEC with PBMC; actives raise or lower the signal;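 as to AC50: secreted MCP-1 protein quantified by ELISA in culture supernatant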
Outline: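 Secreted MCP-1 read by ELISA at 24 h post-dosing in an LPS-activated co-culture of endothelial cells with peripheral blood mononuclear cells. Fits run in both directions, DMSO as baseline; parallel SRB staining tracks overt cytotoxicity.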

[19] = read-out: TIMP metallopeptidase inhibitor 2 (TIMP2), TIMP2 (gene 7077); experiment: BSK_KF3CT_TIMP2: BioMAP Diversity Plus: KF3CT Assay for TIMP metallopeptidase inhibitor 2 (TIMP2) Biomarker Activity (AID 2283071); conditions: primary human keratinocytes with fibroblasts; actives raise or lower the signal
Outline: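 Keratinocyte–fibroblast co-culture, 24 h exposure; TIMP-2 ELISA, DMSO-normalised bidirectional fit. Parallel SRB (0.1%, TCA-fixed, 560 nm) total-protein staining gauges cytotoxicity.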

Measured: AC50

Sequence of E-selectin (Homo sapiens) (P16581 whole entry, looked up): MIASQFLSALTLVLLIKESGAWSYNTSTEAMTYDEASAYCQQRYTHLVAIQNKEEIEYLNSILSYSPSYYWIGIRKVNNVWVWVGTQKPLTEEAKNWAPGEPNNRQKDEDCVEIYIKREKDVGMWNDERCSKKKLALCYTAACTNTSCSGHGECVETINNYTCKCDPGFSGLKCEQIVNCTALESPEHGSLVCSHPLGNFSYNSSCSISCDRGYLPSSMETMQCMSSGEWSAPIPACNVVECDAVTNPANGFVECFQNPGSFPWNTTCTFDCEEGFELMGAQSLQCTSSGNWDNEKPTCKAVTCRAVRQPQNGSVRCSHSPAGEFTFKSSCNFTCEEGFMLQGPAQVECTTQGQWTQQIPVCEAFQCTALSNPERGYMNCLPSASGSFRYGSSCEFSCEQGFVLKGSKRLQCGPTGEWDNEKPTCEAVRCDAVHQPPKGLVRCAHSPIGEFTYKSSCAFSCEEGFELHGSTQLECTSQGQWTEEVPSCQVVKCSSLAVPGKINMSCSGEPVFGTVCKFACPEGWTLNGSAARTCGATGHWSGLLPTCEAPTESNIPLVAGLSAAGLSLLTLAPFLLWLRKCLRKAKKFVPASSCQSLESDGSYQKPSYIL

O=C(NS(=O)(=O)/C=C/c1cccs1)c1ccc(F)cc1Br
active: [9] 2090 nM | CD40, CD40 (gene 958) 451 nM
not listed: [19]
inactive: all other assays above

CCCC(=O)O
not listed: [19]
inactive: all other assays above

CC(C)(O)c1ccc(CNC(=O)c2cccnc2Oc2ccc(F)cc2)cc1
active: [5] 457 nM
not listed: [9]
inactive: all other assays above

CC(C)c1cccc(C(C)C)c1
not listed: [9]
inactive: all other assays above

N[C@@H](Cc1c[nH]c2ccccc12)C(=O)O
not listed: [19]
inactive: all other assays above

C=CCc1ccc(OC)c(OC)c1
not listed: [9]
inactive: all other assays above

COc1ccc(C(=O)Nc2nc3ccccc3c(NCc3ccccc3)c2C#N)cc1
active: CD40, CD40 (gene 958) 3970 nM
not listed: [19]
inactive: all other assays above

CC(=O)OCC(COC(C)=O)OC(C)=O
not listed: [9]
inactive: all other assays above

OCC(CO)n1cnc(-c2ccc(F)cc2)c1-c1ccnc(Oc2ccccc2)n1
active: [3] 909 nM | [4] 1800 nM | [14] 1090 nM | [15] 544 nM | [17] 148 nM | [18] 510 nM
not listed: [19]
inactive: all other assays above

Cc1ccc(C(C)(C)C)c(O)c1
not listed: [9]
inactive: all other assays above

CC(N)=O
not listed: [9]
inactive: all other assays above

CCc1cc(C2=C(C(=O)O)N(c3ccccc3C(F)(F)F)S(=O)(=O)c3ccccc32)cc2c1OCO2
active: [3] 19800 nM
not listed: [9]
inactive: all other assays above

CCCCCCCCCC[N+](C)(C)[O-]
not listed: [19]
inactive: all other assays above

O=C1NC(=O)C(c2ccccc2)(c2ccccc2)N1
not listed: [9]
inactive: all other assays above
